This is part of a sample that, as a whole, favours compounds with a hit. Of some 83,000 tested, about 20% had one in any assay.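 48-hour exposure, single concentration, 96-well plates; percent growth endpoint where 0 means no net growth. Active: below 10.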 Active and inactive are the calls of the source.
Tested on: HOP-62 NSCLC
Experiment: NCI-60 one-dose screen, 48 h (100 = growth as untreated, 0 = no growth, -100 = all killed)
Conditions: 10 µM unless noted

Structure (SMILES)	growth
N#CC1=C(N)Oc2c(c(N)nn2-c2ccccc2)C1c1ccc(Cl)cc1Cl (stereo not drawn)	92.8% (inactive)
C=C(C)[C@@H]1CC[C@]2(C=O)CC[C@]3(C)[C@H](CC[C@@H]4[C@@]5(C)C/C(=C/c6cccnc6)C(=O)C(C)(C)[C@@H]5CC[C@]43C)[C@@H]12	119% (inactive)
C=C(C)[C@@H]1CC[C@]2(C(=O)N3CCN(CC)CC3)CC[C@]3(C)[C@H](CC[C@@H]4[C@@](C)(CCC(=O)N5CCN(CC)CC5)[C@H](C(=C)C)CC[C@]43C)[C@@H]12	88.7% (inactive)
CCN1CCN(C(=O)[C@]23CCC(C)(C)C[C@H]2C2=CC[C@@H]4[C@@]5(C)CC/C(=N/O)C(C)(C)[C@@H]5CC[C@@]4(C)[C@]2(C)CC3)CC1	76.9% (inactive)
N#CC1=C(N)Oc2c(sc3c(F)cccc23)C1c1ccc(Cl)cc1 (stereo not drawn)	28.8% (inactive)
O=C1c2cccc3cccc(c23)C(=O)N1CC#Cc1ccc2c3c(cccc13)C(=O)N(CCN1CCNCC1)C2=O	110% (inactive)
C=C(C)[C@@H]1CC[C@]2(/C=N/Nc3ccncc3)CC[C@]3(C)[C@H](CC[C@@H]4[C@@]5(C)CCCNC(C)(C)[C@@H]5CC[C@]43C)[C@@H]12	94.7% (inactive)
Cc1ccnc2c(OCc3ccccc3)cccc12	106% (inactive)
C=CC(=O)N[C@H](Cc1ccc(-c2cc(Cl)cc(Cl)c2)cc1)[C@H](O)[C@@H](O)C(=O)O	87.3% (inactive)
C=COCCCCCCCCCCCCCCCCCC	108% (inactive)
COc1cc2ncnc(Nc3ccc(Oc4ccnc(C)c4)c(C)c3)c2cc1NC(=O)CC1CCSS1 (stereo not drawn)	-50.7% (active)
CN1CCN(c2nc(-c3csc(-c4cccs4)n3)cc3ccccc23)CC1	68.3% (inactive)
O=C(O[C@@H]1Cc2c(O)cc(O)cc2O[C@@H]1c1cc(O)c(O)c(O)c1)c1cc(O)c2c(c1)OCO2	98.5% (inactive)
C/C(Cc1ccc(Cl)cc1)=C(/c1ccc(Cl)cc1)c1ccc(OCCN2CCCC2)cc1	91.7% (inactive)
Cc1cc(N(CCCNc2ccnc3cc(Cl)ccc23)Cc2ccco2)nc(N2CCOCC2)n1	64.4% (inactive)
Cc1ccccc1-c1nc(C(Cl)Cl)nc2cc(-c3ccccc3)nn12	54.9% (inactive)
O=C1/C(=C\C(Cl)=C/c2ccc([N+](=O)[O-])cc2)SC(=S)N1CCc1ccc(O)cc1	12.9% (inactive)
Brc1ccc2c(c1)c(-c1nc(-c3c[nH]c4ncccc34)cs1)cn2CCCN1CCCCC1	-66.7% (active)
Cn1c(/C(C#N)=C/c2ccc3ccccc3c2)cc2ccccc21	38.2% (inactive)

Structure (SMILES)	growth
CN(CSc1ccc(Cl)cc1)c1ccc(CSc2ccc(Cl)cc2)cc1	118% (inactive)
CCNCCCn1c2c(c3ccc([N+](=O)[O-])cc3c1=O)C(=O)c1cc(OC)cnc1-2	-66.6% (active)
CC1(C)NC2=C(C(Nc3cccnc3)N1)C(c1ccc([N+](=O)[O-])cc1)C(C(=O)c1ccc(N=[N+]=[N-])cc1)O2 (stereo not drawn)	103% (inactive)
COc1ccc(C2C(C#N)=C(N)Oc3c2sc2c(F)cccc32)cc1 (stereo not drawn)	22.9% (inactive)
COc1cc(-c2cc3ncccc3c3[nH]c(=O)c4cccnc4c23)cc(OC)c1OC	30.3% (inactive)
CCCCC/C(=C\c1ccccc1)C1OC(C)C(C)O1 (stereo not drawn)	93.5% (inactive)
COc1ccc2c(c1)c(-c1nc(-c3c[nH]c4ncccc34)cs1)cn2CCNC(=O)OC(C)(C)C	64.1% (inactive)
COc1cc(/C=C/c2cc(/C=C/c3ccc(O)c(OC)c3)n(-c3ccccc3)c(=O)n2)ccc1O	85.8% (inactive)
CCN1CCN(C(=O)[C@]23CC[C@@H](C)[C@H](C)[C@H]2C2=CC[C@@H]4[C@@]5(C)C/C(=C/c6cccc(OC)c6OC)C(=O)C(C)(C)[C@@H]5CC[C@@]4(C)[C@]2(C)CC3)CC1	57.7% (inactive)
COc1cc2c(cc1-c1c(C)noc1C)ncc1nc(C3CCCCC3)n([C@@H](C)COC(F)F)c12	28.6% (inactive)
CC(=O)OC[C@]12CC[C@@H](/C(C)=N/O)[C@@H]1[C@H]1CC[C@@H]3[C@@]4(C)CCCNC(C)(C)[C@@H]4CC[C@@]3(C)[C@]1(C)CC2	85.2% (inactive)
Brc1cnc2[nH]cc(-c3nnc(-c4ccccc4)o3)c2c1	85.2% (inactive)
COc1ccc2[nH]c(-c3ccc(Cl)cc3)cc(=O)c2c1	104% (inactive)
CCN1CCN(C(=O)[C@]23CCC(C)(C)C[C@@H]2C2=CC[C@@H]4[C@@]5(C)C/C(=C/c6ccncc6)C(=O)C(C)(C)[C@@H]5CC[C@@]4(C)[C@]2(C)CC3)CC1	-66.9% (active)
COc1ccc(/C=C(\C#N)c2cc3ccccc3n2S(C)(=O)=O)cc1	91.5% (inactive)
Cc1ccc(S(=O)(=O)Nc2ccc(-c3cc(-c4cccc(F)c4)c(C#N)c(=O)[nH]3)cc2)cc1	92.3% (inactive)
N#CC1=C(N)Oc2c(c(N)nn2-c2ccccc2)C1c1ccc(Cl)cc1 (stereo not drawn)	89.8% (inactive)
C=C(C)[C@@H]1CC[C@]2(CN)CC[C@]3(C)[C@H](CC[C@@H]4[C@@]5(C)CCC(=O)NC(C)(C)[C@@H]5CC[C@]43C)[C@@H]12	81.6% (inactive)
CC1(C)[C@@H](O)CC[C@]2(C)[C@H]3CC[C@@H]4[C@H]5[C@H](C(=O)/C=C/c6ccc(C(F)(F)F)cc6)CC[C@]5(CO)CC[C@@]4(C)[C@]3(C)CC[C@@H]12	97.4% (inactive)
